# Experimental data: PubChem BioAssay (NCATS)
# Inconclusive results are not listed. A call without a number means that no potency is given here. Calls of active or inactive are those of the source. The call rests on the fitted dose curve; in most records, active means well fitted inhibition curve with a large enough effect; inconclusive means small, poorly fitted or top-dose-only effect; inactive means flat fitted curve, though single readings scatter.
# Target: Calcium and integrin-binding protein 1 (Homo sapiens) (UniProt Q99828)
# Sequence (Q99828 whole entry, looked up): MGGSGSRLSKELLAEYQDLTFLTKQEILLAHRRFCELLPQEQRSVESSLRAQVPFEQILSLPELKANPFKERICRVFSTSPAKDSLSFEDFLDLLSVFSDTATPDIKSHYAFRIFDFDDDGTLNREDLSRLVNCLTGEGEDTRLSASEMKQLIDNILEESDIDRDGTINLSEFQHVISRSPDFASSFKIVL
# Assay: Primary qHTS for Identification of Calcium Integrin Binding Protein 1 (CIB1) Competitor (AID 1508620)
# Details: CIB1-GST / FITC-alphaIIb peptide fluorescence polarization; series mostly up to 57.7 µM
# From the text: Assay Provider: Ulhas P. Naik, PhD Sidney Kimmel Medical College Thomas Jefferson University, Philadelphia, PA Primary function of platelets is to maintain hemostasis. At the site of vascular injury, platelets adhere to adhesive proteins such as collagen and von Willebrand factor. Adherent platelets are activated and generate soluble platelet agonists such as thrombin, ADP and thromboxane A2. Following exposure of circulating platelets to these agonists, results in platelet shape change, granule secretion and activation of platelet integrin alphaIIb-beta3. Ligand binding to activated integrin alphaIIb-beta3 triggers outside-in signaling, leading to platelet aggregation, stabilization of platelet plug, and clot retraction. Upon atherosclerotic plaque rupture also causes platelet plug formation, which underlies a number of cardiovascular diseases such as myocardial infraction and stroke. A number of anti-platelet drugs such as aspirin, clopidogrel, prasugrel, vorapaxar, and eptifibatide are currently available to prevent the thrombotic complications. However, these anti-platelet agents have several limitations including inherent variability in individual responses, developing resistance, and serious bleeding side effects. For these reasons they are not suitable for long-term protection. Based on the experiences with current anti-platelet drugs, it appears that the most useful therapeutic approach is to intersect the secondary responses such as integrin outside-in signaling or recruitment of platelets by TxA2 and secreted ADP. Compounds, which can largely preserve the primary hemostatic function of platelets but inhibit secondary response will be most desired therapeutic agents for treatment of cardiovascular disease. CIB1 is a calcium integrin binding protein, which specifically interact with the alphaIIb subunit of integrin alphaIIb-beta3. Binding of CIB1 to alphaIIb regulates the outside-in signaling in platelets, which is needed for thrombus stabilization and thrombus growth. […] Therefore, we propose that discovery of a small molecule that can prevent the association of CIB1 and alphaIIb-beta3 will be a potential anti-platelet agent that can block the thrombus formation without undue effect on hemostasis. Reference: [1] Naik MU, Nigam A, Manrai P, et al. CIB1 deficiency results in impaired thrombosis: the potential role of CIB1 in outside-in signaling through integrin alpha IIb beta 3. J Thromb Haemost.
# PROTOCOL TABLES SEQUENCE No. (1, 2, 3, etc.); […] (e.g., Cells, Incubation, Reagent, etc.); VALUE and DESCRIPTION. 1; Reagent; 3 uL; Protein or buffer (4/3x) 2; Compound; 46 nL; Control inhibitor / compound library 3; Time; 15 min; Room temperature incubation 4; Reagent; 1 uL; Fluorescent labeled peptide (4x) 5; Time; 1000 rpm; Centrifuge 6; Time; 15 min; Room temperature incubation 7; Detection; Ex 480/ Em 540; ViewLux Fluorescence Read NOTES (numbers refer to sequence above) 1; Protein Mixture: C1B1-GST (final concentrations of 1 uM). […] 3; Room temperature incubation. 4; Fluorescent Labeled Peptide: FITC-aIIb (final concentration of 100 nM). Sequence of alphaIIb peptide: Acetyl-[…]-FITC (purity is 95.83%). 5; Centrifuge 1000 rpm (164 g) for 15 seconds. 6; Room temperature incubation. 7; ViewLux Fluorescent Polization Read: excitation = 480(20) / emission = 540(25) S and P; FITC Dichroic mirror.
# Potency means the concentration at half of the fitted maximal effect.
row,Structure (SMILES),Potency
1,NC(=O)c1nnn(Cc2cc(Cl)c(C(=O)c3ccc(Cl)cc3)c(Cl)c2)c1N,inactive
2,COc1ccc2c(c1)c(C1=C(c3c[nH]c4ccccc34)C(=O)NC1=O)cn2CCCN(C)C,inactive
3,Nc1ccc(-c2ccc3ncc4ccc(=O)n(-c5cccc(C(F)(F)F)c5)c4c3c2)cn1,inactive
4,NCC1CCC(C(=O)O)CC1 (stereo not given),inactive
5,OC[C@H]1O[C@@H](O[C@H]2[C@@H](O)[C@@](O)(CO)O[C@@H]2CO)[C@H](O)[C@@H](O)[C@@H]1O,inactive
6,CCOC(=O)[C@H]1O[C@H]1C(=O)N[C@@H](CC(C)C)C(=O)NCCC(C)C,inactive
7,Cc1nc(NC(=O)N2CCC[C@@H]2C(N)=O)sc1-c1csc(C(C)(C)C)n1,inactive
8,CCN(CCO)CCCOc1ccc2c(Nc3cc(CC(=O)Nc4cccc(F)c4)[nH]n3)ncnc2c1,inactive
9,OC[C@H]1O[C@@H](OCCc2ccc(O)cc2)[C@H](O)[C@@H](O)[C@H]1O,inactive
10,CN(C)CCN(Cc1ccc(Cl)cc1)c1ccccn1,inactive
11,N#CC(c1ccc(Cl)cc1)c1c(Cl)cc(-n2ncc(=O)[nH]c2=O)cc1Cl (stereo not given),inactive
12,CCOc1ccccc1N=Nc1c(C)[nH]n(-c2nc(-c3ccccc3)cs2)c1=O,inactive
13,Cc1cc(CS(=O)(=O)c2ccccc2)cc(OCc2ccc(CN3CCC[C@H]3CO)cc2)c1,inactive
14,COc1ccc(-c2ccc3ncc4c(c3c2)n(-c2ccc(N3CCNCC3)c(C(F)(F)F)c2)c(=O)n4C)cn1,inactive
15,CN(CC=CC#CC(C)(C)C)Cc1cccc2ccccc12,inactive
16,CCC(c1ccc(O)cc1)C(CC)c1ccc(O)cc1 (stereo not given),inactive
17,CC(C)(C)c1nc(-c2cccc(NS(=O)(=O)c3c(F)cccc3F)c2F)c(-c2ccnc(N)n2)s1,inactive
18,CCC[C@H](N[C@@H](C)C(=O)N1[C@@H]2CCCC[C@H]2C[C@H]1C(=O)O)C(=O)OCC,inactive
19,NS(=O)(=O)c1ccc(Nc2nc(OCC3CCCCC3)c3[nH]cnc3n2)cc1,inactive
20,O=C(Nc1cccc(Cl)c1)Nc1ncc(CCNc2ncnc3ccsc23)s1,inactive

row,Structure (SMILES),Potency
1,CNC(=O)c1cc(Oc2ccc(NC(=O)Nc3ccc(Cl)c(C(F)(F)F)c3)c(F)c2)ccn1,inactive
2,CC1(C)C(N(O)C(=O)Nc2ccc(Cl)cc2)N(c2ccc(Cl)cc2)C(=O)N1CC(=O)NN=CC=Cc1ccc([N+](=O)[O-])o1 (stereo not given),inactive
3,C[C@@H](NC(=O)c1ncnc(N)c1Cl)c1ncc(C(=O)Nc2cc(C(F)(F)F)c(Cl)cn2)s1,inactive
4,COc1cc(Cl)cn2c(-c3cccc(NC4CNC4)n3)cnc12,inactive
5,CCC(=O)OCC(=O)[C@@]1(OC(=O)CC)[C@@H](C)C[C@@H]2[C@H]3CCC4=CC(=O)C=C[C@]4(C)[C@@]3(F)[C@@H](O)C[C@@]21C,inactive
6,Cc1nc2c([nH]1)CCN(C(=O)c1ccc(NC(=O)c3ccccc3-c3ccccc3)cc1)c1ccccc1-2,inactive
7,CC(C)C[C@H](NC(=O)c1cc2ccccc2s1)C(=O)N1CCN(C(=O)[C@H](CO)NS(=O)(=O)c2ccc(Cl)cc2Cl)CC1,inactive
8,CC(C)C[C@@H](C(=O)N[C@H](C(=O)OC1CCCC1)c1ccccc1)[C@H](O)C(=O)NO,inactive
9,CN(C)c1ccccc1CN1CCCN(Cc2ccccc2N(C)C)C1c1ccncc1,inactive
10,CC[C@H](C=C[C@@H](C)[C@H]1CC[C@H]2[C@@H]3CC=C4C[C@@H](O)CC[C@]4(C)[C@@H]3CC[C@]12C)C(C)C,inactive
11,CC1CCN(c2cc(N3CCN(C)CC3)ccc2NC(=O)c2cc(C#N)c[nH]2)CC1,inactive
12,COc1ccc2ccc(=O)oc2c1CC=C(C)C,inactive
13,CCc1cc(-c2n[nH]c(C)c2-c2ccc3c(c2)OCCO3)c(O)cc1O,inactive
14,CC1(C)OC2CC3C4CC(F)C5=CC(=O)C=CC5(C)C4C(O)CC3(C)[C@]2(C(=O)CO)O1 (stereo not given in full),inactive
15,COc1cc2nccc(Oc3ccc(NC(=O)Nc4ccc(F)cc4F)c(F)c3)c2cc1OC,inactive
16,COc1cc2c(cc1OC)[C@@H]1Cc3ccc(OC)c(OC)c3CN1CC2,inactive
17,CO[C@@H]1C(N(C)C(=O)c2ccccc2)C[C@H]2O[C@]1(C)n1c3ccccc3c3c4c(c5c6ccccc6n2c5c31)C(=O)NC4=O (stereo not given in full),19.2 µM (active)
18,CSc1cccc(Nc2ncc3cc(-c4c(Cl)cccc4Cl)c(=O)n(C)c3n2)c1,inactive
19,COc1cc2ncn(-c3cc(OCc4ccccc4S(C)(=O)=O)c(C#N)s3)c2cc1OC,inactive
20,Cc1csc(-c2nnc(Nc3ccc(Oc4ncccc4-c4ccnc(N)n4)cc3)c3ccccc23)c1,inactive
